Data published in PubChem BioAssay (NCATS).
Records with an inconclusive call do not appear. Calls of active or inactive are those of the source. Calls follow the shape of the dose curve; as a rule, active = well fitted inhibition curve with a large enough effect; inconclusive = small, poorly fitted or top-dose-only effect; inactive = flat fitted curve, though single readings scatter.

How the values were obtained:
[1] = biological target: Luciferin 4-monooxygenase (Photinus pyralis) (UniProt P08659); assay: Biochemical firefly luciferase enzyme assay for NPC (AID 624030); also: nearly all actives have a fitted effect of over 70% in size
Luciferin 4-monooxygenase (Photinus pyralis), sequence (P08659 whole entry, looked up): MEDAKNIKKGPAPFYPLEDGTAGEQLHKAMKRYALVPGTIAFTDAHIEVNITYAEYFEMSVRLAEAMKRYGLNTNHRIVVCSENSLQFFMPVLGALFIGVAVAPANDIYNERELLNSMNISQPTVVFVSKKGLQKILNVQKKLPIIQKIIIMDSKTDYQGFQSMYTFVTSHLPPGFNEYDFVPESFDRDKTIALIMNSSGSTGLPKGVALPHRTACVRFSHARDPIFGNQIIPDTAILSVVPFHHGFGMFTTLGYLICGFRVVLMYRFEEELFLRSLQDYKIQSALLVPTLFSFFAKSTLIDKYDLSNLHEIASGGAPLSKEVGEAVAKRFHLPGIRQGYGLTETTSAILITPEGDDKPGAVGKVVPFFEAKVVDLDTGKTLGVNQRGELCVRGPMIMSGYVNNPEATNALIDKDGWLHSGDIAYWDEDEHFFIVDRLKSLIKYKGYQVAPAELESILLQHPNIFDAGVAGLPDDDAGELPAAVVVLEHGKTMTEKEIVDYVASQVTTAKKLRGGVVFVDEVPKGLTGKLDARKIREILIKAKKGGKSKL
Outline: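 Purified P. pyralis luciferase at 10 nM in 50 mM Tris Acetate (final), luminescence read within 5 minutes of enzyme addition to compounds. Activity normalised to PTC124 versus DMSO; concentration-response curves classed by r2, magnitude and activity.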

[2] = qHTS profiling for inhibitors of Plasmodium falciparum proliferation (AID 504749);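 as to activity, negative = inhibition: 0% = DMSO vehicle and full inhibition = artemisinin control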; as to all read-outs here: nearly all actives have a fitted effect of over 60% in size; conditions: P. falciparum in erythrocytes, SYBR Green DNA, 72 h; for activity, negative = inhibition: at 28.7 µM (top of the series)
Outline: (§1)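 P. falciparum-infected erythrocytes (0.3% parasitemia, 2.5% hematocrit) incubated with compound 72 h at 37 C, 5% CO2. Parasite DNA detected by SYBR Green after lysis, overnight at room temperature; normalised to 0.29 uM artemisinin and DMSO.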

AS120 = assay: as above; conditions: P. falciparum in erythrocytes, SYBR Green DNA, 72 h; series mostly up to 28.7 µM
Outline: as §1

ATS189 = assay: as above; conditions: P. falciparum in erythrocytes, SYBR Green DNA, 72 h; series mostly up to 28.7 µM
Outline: as §1

CP192 = assay: as above; conditions: P. falciparum in erythrocytes, SYBR Green DNA, 72 h; series mostly up to 28.7 µM
Outline: as §1

CP201 = assay: as above; conditions: P. falciparum in erythrocytes, SYBR Green DNA, 72 h; series mostly up to 28.7 µM
Outline: as §1

CP211 = assay: as above; conditions: P. falciparum in erythrocytes, SYBR Green DNA, 72 h; series mostly up to 28.7 µM
Outline: as §1

CP237 = assay: as above; conditions: P. falciparum in erythrocytes, SYBR Green DNA, 72 h; series mostly up to 28.7 µM
Outline: as §1

CP238 = assay: as above; conditions: P. falciparum in erythrocytes, SYBR Green DNA, 72 h; series mostly up to 28.7 µM
Outline: as §1

CP262 = assay: as above; conditions: P. falciparum in erythrocytes, SYBR Green DNA, 72 h; series mostly up to 28.7 µM
Outline: as §1

CP286 = assay: as above; conditions: P. falciparum in erythrocytes, SYBR Green DNA, 72 h; series mostly up to 28.7 µM
Outline: as §1

CP315 = assay: as above; conditions: P. falciparum in erythrocytes, SYBR Green DNA, 72 h; series mostly up to 28.7 µM
Outline: as §1

CP325 = assay: as above; conditions: P. falciparum in erythrocytes, SYBR Green DNA, 72 h; series mostly up to 28.7 µM
Outline: as §1

DFO2036 = assay: as above; conditions: P. falciparum in erythrocytes, SYBR Green DNA, 72 h; series mostly up to 28.7 µM
Outline: as §1

Dd2 = assay: as above; conditions: P. falciparum in erythrocytes, SYBR Green DNA, 72 h; series mostly up to 28.7 µM
Outline: as §1

ECU = assay: as above; conditions: P. falciparum in erythrocytes, SYBR Green DNA, 72 h; series mostly up to 28.7 µM
Outline: as §1

FAB9 = assay: as above; conditions: P. falciparum in erythrocytes, SYBR Green DNA, 72 h; series mostly up to 28.7 µM
Outline: as §1

HB3 = assay: as above; conditions: P. falciparum in erythrocytes, SYBR Green DNA, 72 h; series mostly up to 28.7 µM
Outline: as §1

N140 = assay: as above; conditions: P. falciparum in erythrocytes, SYBR Green DNA, 72 h; series mostly up to 28.7 µM
Outline: as §1

PC49 = assay: as above; conditions: P. falciparum in erythrocytes, SYBR Green DNA, 72 h; series mostly up to 28.7 µM
Outline: as §1
Potency is read from the fitted curve at half-maximal effect.

Cc1ccc(Nc2ncccc2C(=O)O)cc1C
inactive: activity, negative = inhibition ([2]; parasite line A) 6.4% | activity, negative = inhibition ([2]; parasite line B) 7.72% | Potency (AS120) | Potency (ATS189) | Potency (CP192) | Potency (CP201) | Potency (CP211) | Potency (CP237) | Potency (CP238) | Potency (CP262) | Potency (CP286) | Potency (CP315) | Potency (CP325) | Potency (DFO2036) | Potency (Dd2) | Potency (ECU) | Potency (FAB9) | Potency (HB3) | Potency (N140) | Potency (PC49)
active: Potency [1] 11.4 µM

CCC(=O)OC1C(N(C)C)CC(C)O[C@H]1O[C@H]1[C@H](C)[C@@H](O[C@H]2CC(OC)[C@@H](O)C(C)O2)[C@H](C)C(=O)O[C@@H](CC)[C@](C)(O)[C@@H](O)[C@H](C)C(=O)[C@@H](C)C[C@]1(C)O (some centres not stated)
inactive: Potency [1] | Potency (AS120) | Potency (ATS189) | Potency (CP192) | Potency (CP201) | Potency (CP211) | Potency (CP237) | Potency (CP238) | Potency (CP262) | Potency (CP315) | Potency (CP325) | Potency (FAB9) | Potency (HB3) | Potency (PC49)
active: Potency (Dd2) 12.6 µM

Nc1ncn(C2C[C@H](O)[C@@H](CO)O2)c(=O)n1 (some centres not stated)
inactive: Potency [1] | activity, negative = inhibition ([2]; parasite line A) 2.14% | activity, negative = inhibition ([2]; parasite line B) -13.9% | Potency (AS120) | Potency (ATS189) | Potency (CP192) | Potency (CP201) | Potency (CP211) | Potency (CP237) | Potency (CP238) | Potency (CP262) | Potency (CP286) | Potency (CP315) | Potency (CP325) | Potency (DFO2036) | Potency (Dd2) | Potency (ECU) | Potency (FAB9) | Potency (HB3) | Potency (N140) | Potency (PC49)

C[C@]12CCC(=O)C=C1[C@@H]1C[C@H]1[C@H]1[C@@H]3[C@@H]4C[C@H]4[C@@]4(CCC(=O)O4)[C@@]3(C)CC[C@@H]12
inactive: Potency [1] | activity, negative = inhibition ([2]; parasite line A) -2.83% | activity, negative = inhibition ([2]; parasite line B) -11.7% | Potency (AS120) | Potency (ATS189) | Potency (CP192) | Potency (CP201) | Potency (CP211) | Potency (CP237) | Potency (CP238) | Potency (CP262) | Potency (CP286) | Potency (CP315) | Potency (CP325) | Potency (DFO2036) | Potency (Dd2) | Potency (ECU) | Potency (FAB9) | Potency (HB3) | Potency (N140) | Potency (PC49)

C=CC1CN2CCC1CC2[C@@H](O)c1ccnc2ccc(OC)cc12 (some centres not stated)
inactive: Potency [1]
active: Potency ([2]; parasite line A) 0.0501 µM | Potency ([2]; parasite line B) 0.0562 µM | Potency (AS120) 0.398 µM | Potency (ATS189) 0.316 µM | Potency (CP192) 0.757 µM | Potency (CP201) 1.07 µM | Potency (CP211) 0.675 µM | Potency (CP237) 0.891 µM | Potency (CP238) 0.891 µM | Potency (CP262) 0.338 µM | Potency (CP286) 0.282 µM | Potency (CP315) 0.953 µM | Potency (CP325) 0.478 µM | Potency (DFO2036) 0.708 µM | Potency (Dd2) 0.282 µM | Potency (ECU) 0.112 µM | Potency (FAB9) 0.0794 µM | Potency (HB3) 0.158 µM | Potency (N140) 0.316 µM | Potency (PC49) 0.282 µM

CC(=O)N1CC(O)CC1C(=O)O (configuration not stated)
inactive: Potency [1] | activity, negative = inhibition ([2]; parasite line A) -10.1% | activity, negative = inhibition ([2]; parasite line B) -6.82% | Potency (AS120) | Potency (ATS189) | Potency (CP192) | Potency (CP201) | Potency (CP211) | Potency (CP237) | Potency (CP238) | Potency (CP262) | Potency (CP286) | Potency (CP315) | Potency (CP325) | Potency (DFO2036) | Potency (Dd2) | Potency (ECU) | Potency (FAB9) | Potency (HB3) | Potency (N140) | Potency (PC49)

CNC1CCc2cc(OC)c(OC)c(OC)c2-c2ccc(OC)c(=O)cc21 (configuration not stated)
inactive: Potency [1] | activity, negative = inhibition ([2]; parasite line A) -5.32% | activity, negative = inhibition ([2]; parasite line B) 0.292% | Potency (AS120) | Potency (ATS189) | Potency (CP192) | Potency (CP201) | Potency (CP211) | Potency (CP238) | Potency (CP262) | Potency (CP286) | Potency (CP315) | Potency (CP325) | Potency (DFO2036) | Potency (ECU) | Potency (FAB9) | Potency (HB3) | Potency (N140) | Potency (PC49)

C=C1C(n2cnc3c(=O)[nH]c(N)nc32)C[C@H](O)[C@H]1CO (some centres not stated)
inactive: Potency [1] | activity, negative = inhibition ([2]; parasite line A) 9.61% | activity, negative = inhibition ([2]; parasite line B) -7.65% | Potency (AS120) | Potency (ATS189) | Potency (CP192) | Potency (CP201) | Potency (CP211) | Potency (CP237) | Potency (CP238) | Potency (CP315) | Potency (DFO2036) | Potency (Dd2) | Potency (ECU) | Potency (FAB9) | Potency (HB3) | Potency (N140)

C[C@H](CN1c2ccccc2Sc2cccnc21)N(C)C
active: Potency (AS120) 11.2 µM | Potency (ATS189) 5.01 µM | Potency (CP237) 2 µM | Potency (CP238) 10 µM | Potency (CP286) 4.47 µM | Potency (DFO2036) 11.2 µM | Potency (Dd2) 4.47 µM | Potency (N140) 11.2 µM
inactive: Potency [1] | activity, negative = inhibition ([2]; parasite line A) -16.9% | activity, negative = inhibition ([2]; parasite line B) -1.99% | Potency (CP262) | Potency (ECU) | Potency (FAB9) | Potency (HB3) | Potency (PC49)
